PubChem BioAssay (EPA / NIEHS)
Calls of active or inactive are those of the source. The calls were made as follows: active = hit-call score of the fitted dose curve at least 0.9, where 1 is the maximum; inactive = score below 0.9.

The compounds below were run on ABC Transporter (ABCC3), ABCC3 (gene 8714) (assay: LTEA_HepaRG_ABCC3: Life Technologies and Expression Analysis (LTEA) Assay for ABC Transporter (ABCC3) using HepaRG (AID 2283462)). Details: mRNA level, 48 h; actives raise or lower the signal.
Protocol: LTEA_HepaRG is a cell based, multiplexed-readout assay that uses HepaRG, a human liver cell line, with measurements taken at 48 hours after chemical dosing on a 96-well plate.LTEA_HepaRG_ABCC3 is one of 102 assay component(s) measured in the LTEA HepaRG cell culture assay. It is a marker of NR mediated transport.Data from the assay component LTEA_HepaRG_ABCC3 was analyzed into 1 endpoint. This assay endpoint, LTEA_HepaRG_ABCC3, was analyzed with bidirectional fitting relative to DMSO as the negative control and baseline of activity. Using a type of inducible reporter, measures of mRNA induction for gain or loss-of-signal activity can be used to understand regulation of transcription factor activity. To generalize the intended target to other relatable targets, this assay endpoint is annotated to the transporter intended target family, where the subfamily is ABC transporter.
A total of 1060 chemcials from the ToxCast library were tested in eight-point concentration-response experiments. Cell culture and cytotoxicity assays were conducted at Thermo Fisher Scientific's Custom Services facility (Madison, WI). A single lot of human HepaRG cells (Thermo Fisher Scientific, Frederick, MD) was used for the cell culture experiments. 96-well format collagen type I coated plates of human HepaRG cells were prepared using established methods. Briefly, cryopreserved HepaRG cells were thawed, plated at a density of approximately 100,000 cells/well in HepaRG Thaw, Plate, and General Purpose media (HPRG770, Thermo Fisher Scientific), and incubated for 48 hours. 0.5% DMSO was selected as vehicle control to balance the requisite need of DMSO in HepaRG cultures to maintain differentiation (for example, baseline metabolism, proportions of hepatocytes vs. cholangiocytes), while enabling further hepatic receptor pathway activation (for example, PXR and CAR) in response to chemical exposure. 48 hours after plating, the culture medium was replaced with HepaRG Serum-Free Incudtion Media. Cells were exposed to each test chemical in duplicate and maintained in CO2 incubators for another 48 hours. Chemical plates were thawed to room temperature and 200x concentrations of treatment groups were prepared. 8-point conentration-reponse curves were made with the highest exposure at 100 uM, followed by half-log dilutions, all in 0.5% DMSO. Each test plate contained variouse controls, induction positive controls (1mM phenobarbital), cytotoxicity positive controls ([…] aflatoxin B1), vehicle controls (0.5% DMSO), and total lysis controls (0.5% DMSO). Cell morphology images were taken using an Essen IncuCyte FLR automated microscope, with six 96-well plates imaged in about 24 minutes. Images were captured and exported and JPEG files. Spent culture media was transfered to black-well plates for the LDH assay, and remaining media was sorted at -80 C for later use. Cells were treated with RLT buffer and frozen until shipped for gene expression analysis. Total RNA was isolated from the cell suspension in 75 uL of Buffer RLT (Qiagen, Germantown, MD 20874) by Quintiles/Expression Analysis (Durham, NC) using a custom isolation procedure. Total RNA from each plate well was transferred to a preamplification plate. Fluidigm's 96.96 Dynamic ArrayTM (Fluidigm, Amsterdam, the Netherlands) technology was used for gene expression analyses by quantitative reverse transcription polymerase chain reaction (qRT-PCR, performed by Quintiles/Expression Analysis, Durham, NC)89. Standard TaqManTM Assays (Applied Biosystems/ThermoFisher Scientific, Foster City, CA) were used to assess the expression of 93 genes selected based on their selectivity and sensitivity to important hepatic receptors known to be modulated by environmental chemicals; importance in human hepatocyte functionality; and hepatotoxicity. […]

Row | Compound | outcome | AC50
1 | CC#Cc1cc(C)nc(Nc2ccccc2)n1 | inactive | –
2 | Nc1ccc(-c2ccc(N)cc2)cc1 | inactive | –
3 | CCCCCCCCOC(=O)c1ccccc1C(=O)OCCCCCCCC | inactive | –
4 | CC1=C2C[C@H]3[C@@H](CC=C4C[C@@H](O)CC[C@@]43C)[C@@H]2CC[C@]12O[C@@H]1C[C@H](C)CN[C@H]1[C@H]2C | inactive | –
5 | Oc1ccc(C(c2ccc(O)cc2)(C(F)(F)F)C(F)(F)F)cc1 | inactive | –
6 | O=C(O)C(F)(F)C(F)(F)C(F)(F)C(F)(F)C(F)(F)C(F)(F)C(F)(F)C(F)(F)C(F)(F)F | – | 88.5 µM (active)
7 | C=CC(N)=O | inactive | –
8 | C[C@]12CCC(=O)C=C1CC[C@@H]1[C@@H]2CC[C@]2(C)C(=O)CC[C@@H]12 | inactive | –
9 | Cc1cccc([N+](=O)[O-])c1 | inactive | –
10 | CCCCCCOC(=O)c1ccccc1C(=O)OCCCCCC | inactive | –
11 | CCCCCCCCCC[N+](C)(C)CCCCCCCCCC | – | 79.8 µM (active)
12 | Nn1cnnc1 | inactive | –
13 | CO/C=C(/C(=O)OC)c1ccccc1COc1cccc(C(F)(F)F)n1 | – | 1.91 µM (active)
14 | CCOP(=S)(OCC)SCSC(C)(C)C | inactive | –
15 | Cc1cccc(C)c1N | inactive | –
16 | CCC(=O)O[C@H]1CC[C@H]2[C@@H]3CCC4=CC(=O)CC[C@]4(C)[C@H]3CC[C@]12C | inactive | –
17 | CCSC(=O)N(CC)C1CCCCC1 | inactive | –
18 | Cc1cc2c3c(c1)C(c1ccccc1)=N[C@@H](NC(=O)c1ccncc1)C(=O)N3CC2 | inactive | –
19 | Clc1ccc(Cl)cc1 | inactive | –
20 | CCOCCOC(C)=O | inactive | –

Row | Compound | outcome | AC50
21 | C=CC(=O)NCNC(=O)C=C | inactive | –
22 | Cc1ccccc1O | inactive | –
23 | C[C@]12CCC(=O)C=C1CC[C@@H]1[C@@H]2CC[C@@]2(C)[C@H]1CC[C@]2(C)O | inactive | –
24 | CCCCCCCCCc1ccc(O)cc1 | inactive | –
25 | CN(C)CCO | inactive | –
26 | O=NN(c1ccccc1)c1ccccc1 | inactive | –
27 | O=S(=O)(O)C(F)(F)C(F)(F)C(F)(F)C(F)(F)F | inactive | –
28 | O=C(O)C(F)(F)C(F)(F)C(F)(F)C(F)(F)C(F)(F)C(F)(F)C(F)(F)C(F)(F)F | inactive | –
29 | c1cc2ccc3cccc4ccc(c1)c2c34 | inactive | –
30 | O=C(N[C@H]1CN2CCC1CC2)c1cc2ccoc2cn1 | inactive | –
31 | CC(c1ccc(O)cc1)(c1ccc(O)cc1)c1ccc(O)cc1 | inactive | –
32 | COS(=O)(=O)OC | inactive | –
33 | CC(C)(c1ccccc1)c1ccc(O)cc1 | inactive | –
34 | CCC(C)(c1ccc(O)cc1)c1ccc(O)cc1 | inactive | –
35 | c1ccc(-c2ccccc2)cc1 | inactive | –
36 | ClC1=C(Cl)[C@]2(Cl)[C@@H]3[C@@H]4C[C@@H]([C@H]5O[C@@H]45)[C@@H]3[C@@]1(Cl)C2(Cl)Cl | inactive | –
37 | Cc1ccccc1[N+](=O)[O-] | inactive | –
38 | CC(C)C(=O)OCC(C)(C)C(OC(=O)C(C)C)C(C)C (stereo not given) | inactive | –
39 | Cc1cc(-c2ccc(N)c(C)c2)ccc1N | inactive | –
40 | CN(C)c1nc(=O)n(C2CCCCC2)c(=O)n1C | inactive | –
